Test results as given in PubChem BioAssay AID2391 (Southern Research Specialized Biocontainment Screening …, 2010).
Among all 310,000 compounds or so, about 410 (0.13%) were called active. Roughly 2% stayed inconclusive and do not appear here. The rule behind the calls is not given here. These entries were drawn from the full list. Measured potencies and affinities stand elsewhere.

Experiment: inhibition of RSV-induced cytopathic effect – HEp-2 cells, primary 10 µM value included (AID 2391)
Conditions: at 10 µM, hits give high values

CPE inhibition, inactive:
COc1ccccc1N=Nc1nc(-c2ccccc2)c(-c2ccccc2)[nH]1 12.4%, CC(C)CNC(=O)COC(=O)CNC(=O)c1cc(Cl)cc([N+](=O)[O-])c1 1.69%, COC(=O)C1=C(C)N(c2ccccc2)/C(=C/c2ccco2)C1=O 0.77%, CCc1ccc(NCCC(=O)c2ccc(Br)cc2)cc1 0.86%, CCS(=O)(=O)N1CCCC(C(=O)Oc2ccc(Br)cc2)C1 (centres undefined) -0.04%, O=C(O)c1cccc(NC(=O)c2cn(-c3ccccc3)nc2-c2ccc([N+](=O)[O-])cc2)c1 19%, COc1ccc(-c2oc(=O)c3cc(OC)c(OC)cc3c2/C=C/c2ccc(F)cc2)cc1 5.33%, COc1cc(OC)cc(-c2oc(=O)c3cc(OC)c(OC)cc3c2/C=C/c2ccc(F)cc2)c1 3.91%, Cc1cc(N(C(=O)c2ccco2)C(C(=O)NC2CCCCC2)c2ccccc2)ccc1-n1cnnn1 (centres undefined) 0.41%, CCN(CC)c1ccc(NC(=O)C(C)C)cc1 0.56%, Cc1[nH]c(C)c(S(=O)(=O)N2CCN(c3ccccc3)CC2)c1C(=O)N1CCCCC1 0.61%, COc1cccc(N2CCN(S(=O)(=O)c3c(C)[nH]c(C)c3C(=O)N3CCCCC3)CC2)c1 1.56%, Cc1[nH]c(C)c(S(=O)(=O)N2CCN(c3cccc(Cl)c3)CC2)c1C(=O)N1CCCC1 0.18%, Cc1[nH]c(C)c(S(=O)(=O)N2CCN(c3cccc(C(F)(F)F)c3)CC2)c1C(=O)N1CCCC1 2.4%, Cc1nc(SCC(=O)NCc2ccco2)c2c(=O)n(C)c(=O)n(CC(C)C)c2n1 1.51%, O=c1c2c(n3cnnc3n1C1CCCCC1)-c1ccccc1CC21CCCCC1 3.08%, O=C(CCn1nnc2ccccc2c1=O)N[C@@H](Cc1ccccc1)C(=O)O 2%, COc1ccc(OC)c(CN2CCN(C(=O)c3ccco3)CC2)c1 0.83%, CC(C)(C)OC(=O)CN1C(=O)NC(Cc2c[nH]c3ccccc23)C1=O (centres undefined) -0.27%, CNC(=O)CN1C(=O)NC(Cc2c[nH]c3ccccc23)C1=O (centres undefined) 2.1%, CC1CN(C(=O)/C=C/c2ccc(SC(F)F)cc2)CC(C)O1 (centres undefined) 1.82%, Cc1occc1-c1nnc(SCC(N)=O)n1Cc1ccccc1 1%, COC(=O)c1cccnc1NC(=S)NC1CCCCC1 0.64%, CC(C)OC(=O)c1ccc(Cn2nnc3ccccc3c2=O)cc1 12.4%
